According to PubChem BioAssay AID2685 (National Center for Advancing Translational Sciences (NCATS), 2010):
In all, about 320,000 compounds went through this assay and about 2,100 (0.66%) were called active. About 53% were inconclusive and are not listed. Calls follow the shape of the dose curve; as a rule, active = well fitted inhibition curve with a large enough effect in the signal ratio, with a control signal flat (not every such curve was filed as active); inconclusive = small, poorly fitted or top-dose-only effect, or effect the other way, or a change in a side signal; inactive = flat fitted curve, though single readings scatter; the % refers to the signal ratio. The list comes from a sample in which actives are over-represented; it also holds similar structures and randomly drawn compounds.

Experiment: qHTS Assay for Lipid Storage Modulators in Drosophila S3 Cells;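 as to cell number change: cells counted by Cell Tracker Red CMTPX staining in the red channel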; as to lipid storage change, negative = inhibition: % is scaled to controls: 0 for no effect and ±100 for the full control effect
Settings: BODIPY lipid droplet fluorescence, 18-24 h, cells fed with added oleic acid; cell number change: measured here: cell count max response; series mostly up to 46.1 µM; lipid storage change, negative = inhibition: at the top concentration
In short: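 Drosophila S3 cells got compounds at several concentrations plus oleic acid (400 uM solution). Laser-scanning cytometry with 488 nm excitation read lipid droplets at 500-530 nm and cells at 575-640 nm. Percent activity was relative to 20 uM Triacsin C.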
Potency is read from the fitted curve at half-maximal effect.

SMILES	Potency	cell number change	outcome	lipid storage change, negative = inhibition
O=C(c1cccc(Cl)c1)N1CCCC(C(=O)N2CCCCCC2)C1 (configuration not stated)		-0.867%		-16.5% (inactive)
CCOC(=O)C1CCN(C(=O)CC(NS(=O)(=O)c2ccc(OC)cc2)C(C)C)CC1 (configuration not stated)		5.69%		8% (inactive)
CCOCCCNC(=O)C1CCCN(S(=O)(=O)c2cccc3nsnc23)C1 (configuration not stated)		-2.02%	inactive	
Cc1nc2c(-c3ccccc3)cnn2c(N2CCOCC2)c1C	2.91 µM (active)	-16.7%		
NNC(=O)CC(=O)NC1(Cc2ccc(O)cc2)CCCCC1		4.44%		21.8% (inactive)
CCOc1ccc(NC(=NCc2ccc3c(c2)OCO3)SC2CC(=O)N(c3ccc(OCC)cc3)C2=O)cc1 (configuration not stated)		1.82%		-5.4% (inactive)
CC(C)NCCOCCSc1ccc(Cl)cc1	20.6 µM (active)	-7.67%		
CN(C)S(=O)(=O)Nc1cc(F)cc(F)c1		-8.31%		-32.6% (inactive)
CCCCC(CC)CNC(=O)C(Cc1ccccc1)NS(=O)(=O)c1ccc2c(c1)CCC(=O)N2 (configuration not stated)		9.41%	inactive	
O=C(c1cccnc1)N1CCN(S(=O)(=O)c2ccc(Cl)cc2)CC1		-4.89%		-0.561% (inactive)
CC(C)(C)c1ccc(OC(=O)Cn2c(C(F)(F)F)nc3ccccc32)cc1	13 µM (active)	-15.3%		
O=C(CN1CCCCC1)Nc1cccc(Br)c1	23.1 µM (active)	-14.8%		
Cc1csc(NC(=O)CCS(=O)(=O)c2ccc(Br)cc2)n1			inactive	
O=C(O)c1ccc(CSc2nnc(-c3ccco3)o2)cc1	1.84 µM (active)			
COC(=O)c1c(NC(=O)c2ccco2)sc(C(=O)N2CCCC2)c1C		-26.3%		19.5% (inactive)
CC1CCN(C(=O)CCNS(=O)(=O)c2ccccc2)CC1		9.54%		-3.73% (inactive)
O=C(CC1SC(=Nc2ccc(OC(F)F)cc2)N(CCC2=CCCCC2)C1=O)Nc1ccccc1F (configuration not stated)		-16.7%		9.36% (inactive)
Cc1cc(Cl)c2oc(C(=O)N(C)CC3CCOCC3)c(C)c2c1		-6.12%		5.8% (inactive)
Cc1cc(=O)oc2cc(Oc3ccc(C(N)=O)cc3[N+](=O)[O-])ccc12		5.31%		0.639% (inactive)
Cc1cccc(-n2ncc3c(NCc4cccnc4)ncnc32)c1		-21%		0.0879% (inactive)

SMILES	Potency	cell number change	outcome	lipid storage change, negative = inhibition
Cc1cccc(NC(=O)c2cccc(N3C(=O)CCC3=O)c2)c1		-21.8%		7.07% (inactive)
COC(=O)c1cc(C(=O)Nc2cccc(C)n2)cc([N+](=O)[O-])c1			inactive	
COc1cc(C(=O)NCCC2=CCCCC2)ccc1OC1CCN(C(C)=O)CC1		8.8%		-13.8% (inactive)
O=C(CSc1nc2ccc([N+](=O)[O-])cc2[nH]1)NC1CCCC1		16%		4.94% (inactive)
O=C1C(Cl)=C(N2CCCC2)C(=O)N1c1ccccc1F	1.46 µM (active)	2.93%		
Cc1ccc(NS(=O)(=O)c2ccc3c(c2)oc(=O)n3C)cc1C		5.19%		4.4% (inactive)
CCOC(=O)c1sc(=NC(=O)c2cccc(C)c2)n(C)c1C				3.79% (inactive)
O=C(NCC1CCCO1)C1CCN(C2CCN(C(=O)Cc3ccsc3)CC2)CC1 (configuration not stated)		-8.37%		-25.2% (inactive)
Cc1ccc(-c2nc(CN3CCCCC3)cc(CN3CCCCC3)c2O)cc1		4.96%		-0.754% (inactive)
CCCCn1c(=O)nc2n(-c3ccc(Cl)cc3)c3ccccc3cc-2c1=O				16.3% (inactive)
COc1ccc(S(=O)(=O)N2CCOCC2)cc1NC(=O)CSc1nnc2c(n1)[nH]c1ccccc12		-0.0197%		-9.37% (inactive)
Cc1cc(C(=O)N2CCCC(C(=O)c3ccc4ccccc4c3)C2)n(C)n1 (configuration not stated)	25.9 µM (active)	-14.9%		
CCOCCCNC(=O)c1c(-c2ccccc2)noc1C	20.6 µM (active)	-15.4%		
CCOC(=O)/C(=N\NC(=O)c1ccccc1)c1ccccc1		17.6%		-1.81% (inactive)
C=C(C)Cn1c(CCNC(=O)c2ccco2)nc2ccccc21	0.517 µM (active)	15.2%		
Cc1ccc(C(=O)N2CCC3(CC2)Oc2ccc(F)cc2C(=O)C32CC(c3ccccc3)=NO2)s1 (configuration not stated)		11.1%	inactive	
CC(=O)/C(=C/Nc1ccc(Oc2ccccc2)cc1)c1ccccc1			inactive	
COC(=O)c1ccc(Cl)c(NC(=O)CN2CCN(Cc3ccccc3)CC2)c1		2.04%		-0.436% (inactive)
O=C(CNS(=O)(=O)c1ccccc1)OCC(=O)c1ccc(F)cc1		14.3%	inactive	
O=C1NCC(COCc2ccco2)O1 (configuration not stated)	16.4 µM (active)	0.961%		

SMILES	Potency	cell number change	outcome	lipid storage change, negative = inhibition
Cc1cccc(N(Cc2cc(=O)[nH]c3ccccc23)C(=O)C(C)C)c1		-7.9%		-11.5% (inactive)
CCOc1ccccc1N1CC(C(=O)Nc2ccccc2N2CCCC2)CC1=O (configuration not stated)				22.4% (inactive)
Fc1ccc(-c2csc(-c3cccnc3)n2)cc1F				14.8% (inactive)
O=[N+]([O-])c1ccc(CN2CCCCCC2)s1		-8.81%		-6.35% (inactive)
Cc1sc2ncnc(SCC(=O)N3CCOCC3)c2c1C		-10.8%		11.6% (inactive)
CCCNC(=O)CCCCn1c(=S)[nH]c2c([nH]c3ccc(OC)cc32)c1=O		24.9%		-8.43% (inactive)
Nc1ccc(S(=O)(=O)NC2=NCCCCC2)cc1		11.2%		-2.11% (inactive)
CC(C)Oc1ccccc1C(=O)NC(CO)C(=O)O (configuration not stated)		-13.9%		7.17% (inactive)
CC(C)Oc1ccc(C(=O)Nc2ccc3c(c2)n(C)c(=O)n3C)cc1	18.4 µM (active)	-24.3%		
CCNC(=O)COc1ccc(/C=C2\COc3ccccc3C2=O)cc1OC	3.66 µM (active)			
COc1cc(OC)cc(C(=O)OCC(=O)Nc2sccc2C(N)=O)c1		2.18%		-18.4% (inactive)
COc1ccc(/C(C)=N/NC(=S)NCCc2ccccc2)cc1			inactive	
CC(C)C(c1nnnn1Cc1ccco1)N1CCC(C(N)=O)CC1 (configuration not stated)		-12.1%		-0.139% (inactive)
CSc1nc(C)c(Cl)c(C)c1C#N		-6.02%		10.8% (inactive)
CCO[C@H]1OC(C(=O)N2CCN(C)CC2)=C[C@@H](C2CC2)[C@@H]1CCCO				-7.66% (inactive)
CCCn1c(C(O)c2ccc(OC)cc2)nc2ccccc21 (configuration not stated)		0.04%		0.274% (inactive)
CCc1cc(C(=O)Nc2ncccc2O)sc1C		-6.68%	inactive	
CCc1cc(C(=O)OC)c(NC(=O)CC2Nc3cc(C)c(C)cc3NC2=O)s1 (configuration not stated)		-3.56%		9.56% (inactive)
CC(Sc1cnccn1)C(=O)O (configuration not stated)		-4.62%	inactive	
